Measured values published in the supplement of paper PMC3545927.
The list shows a part of the results. The true hit rate is not given.

Target: furin, P09958
Assay: furin cleavage Z-score vs untreated control; higher = more cleavage, active = 3.5 or more, inactive = 1 or less, 8 variable residues between constant flanks
Procedure, shortened: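 Magnetic beads held 8-mer peptides by the N-terminus, each fused to a cDNA oligonucleotide, and purified furin was added for 7.5, 15 or 30 min. Released DNA was sequenced after PCR adapter tagging. The cleavage Z-score is the log count relative to furin-free reactions, lowess-adjusted and divided by median absolute deviation.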
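Further: purified furin at 1:10 enzyme:substrate in 50 mM HEPES pH 7.5.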

Chain of furin, P09958 (P09958 whole entry): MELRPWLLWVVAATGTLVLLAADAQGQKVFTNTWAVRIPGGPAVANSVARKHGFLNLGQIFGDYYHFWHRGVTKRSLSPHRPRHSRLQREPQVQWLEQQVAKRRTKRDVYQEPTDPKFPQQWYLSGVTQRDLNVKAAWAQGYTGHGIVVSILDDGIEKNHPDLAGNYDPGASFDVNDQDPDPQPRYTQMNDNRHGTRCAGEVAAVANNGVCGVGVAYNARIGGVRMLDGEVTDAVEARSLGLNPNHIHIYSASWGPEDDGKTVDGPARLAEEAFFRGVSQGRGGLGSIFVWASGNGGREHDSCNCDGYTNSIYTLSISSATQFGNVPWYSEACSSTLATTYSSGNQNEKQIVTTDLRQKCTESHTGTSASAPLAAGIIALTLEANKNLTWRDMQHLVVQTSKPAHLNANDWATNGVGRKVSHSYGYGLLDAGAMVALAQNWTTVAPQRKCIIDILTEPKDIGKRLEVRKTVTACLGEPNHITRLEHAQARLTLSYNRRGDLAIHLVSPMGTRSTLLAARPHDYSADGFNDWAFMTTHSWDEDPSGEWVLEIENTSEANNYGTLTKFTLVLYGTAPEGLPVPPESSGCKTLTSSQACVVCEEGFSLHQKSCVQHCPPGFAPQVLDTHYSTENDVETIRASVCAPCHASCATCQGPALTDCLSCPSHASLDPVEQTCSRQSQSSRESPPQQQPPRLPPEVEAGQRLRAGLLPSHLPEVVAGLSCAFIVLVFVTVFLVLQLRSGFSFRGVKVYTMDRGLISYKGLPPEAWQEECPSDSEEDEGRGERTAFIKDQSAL

Sequence	furin cleavage Z-score (7.5 min)	furin cleavage Z-score (15 min)	furin cleavage Z-score (30 min)
CASTQCSAHLAGNASASA [HC2522]	1.38	0.361 (inactive)	0.641 (inactive)
CASPDAELIEAGNASASA [HC1271]	-0.191 (inactive)	-1.02 (inactive)	-2.02 (inactive)
CASTPCSAHDAGNASASA [HC2571]	-1.23 (inactive)	-0.24 (inactive)	-0.964 (inactive)
CAFNILGGWVAGNASASA [HC1065]	-0.849 (inactive)	-1.69 (inactive)	0.522 (inactive)
CATQTVDFSLAGNASASA [HC890]	0.518 (inactive)	0.088 (inactive)	-1.06 (inactive)
CAIVCCSMSYAGNASASA [HC1984]	0.599 (inactive)	0.44 (inactive)	1.09
CAVVCCSMVYAGNASASA [HC2070]	1.39	-0.784 (inactive)	-0.578 (inactive)
CAVEAQLHVWAGNASASA [HC587]	0.261 (inactive)	1.76	0.118 (inactive)
CAGPARSHRSAGNASASA [FS-1525]	2.6	5.21 (active)	5.09 (active)
CAGMIRVRKSAGNASASA [FS-244]	9.53 (active)	9.46 (active)	8.14 (active)
CACPGRPWKSAGNASASA [FS-645]	0.174 (inactive)	0.632 (inactive)	-1.05 (inactive)
CAGKPRVRKSAGNASASA [FS-160]	11.6 (active)	11.6 (active)	7.27 (active)
CAEVPCHRKSAGNASASA [HC2394]	0.666 (inactive)	1.67	0.974 (inactive)
CAQSLRQRKSAGNASASA [FS-915]	0.195 (inactive)	0.0646 (inactive)	0.773 (inactive)
CAPAEILRKSAGNASASA [HC1296]	-1.4 (inactive)	-0.0107 (inactive)	-2.04 (inactive)
CAMYECSQHLAGNASASA [HC1689]	1.1	2.02	0.756 (inactive)
CAEVVYSTWVAGNASASA [HC137]	-0.752 (inactive)	0.088 (inactive)	1.03
CASTPCSRHLAGNASASA [HC2533]	1.13	0.843 (inactive)	-0.486 (inactive)
CATTPMSGSWAGNASASA [HC48]	-1.24 (inactive)	-0.966 (inactive)	-0.511 (inactive)
CAAACGDIINAGNASASA [HC656]	-0.691 (inactive)	-0.739 (inactive)	-0.629 (inactive)
CAYGAGVAGAAGNASASA [HC1088]	-0.899 (inactive)	-0.739 (inactive)	-0.913 (inactive)
CAPSNRSARAAGNASASA [FS-1245]	8.79 (active)	11.3 (active)	9 (active)
CAIRARVARAAGNASASA [FS-1348]	9.33 (active)	9.7 (active)	7.2 (active)

Sequence	furin cleavage Z-score (7.5 min)	furin cleavage Z-score (15 min)	furin cleavage Z-score (30 min)
CAREIRQAFKAGNASASA [FS-2912]	0.791 (inactive)	0.404 (inactive)	0.281 (inactive)
CAAMFRVRRNAGNASASA [FS-5]	13 (active)	11.7 (active)	9.8 (active)
CAPTLWARMIAGNASASA [HC1579]	0.463 (inactive)	2.4	0.0409 (inactive)
CAPEIRQARAAGNASASA [FS-1043]	3.65 (active)	4.35 (active)	4.12 (active)
CARLKKSQFLAGNASASA [FS-2988]	-1.1 (inactive)	-0.681 (inactive)	-1.54 (inactive)
CAVDGIMHTRAGNASASA [HC1171]	1.01	-0.806 (inactive)	1.2
CARLHRFWEGAGNASASA [FS-1739]	1.61	-1.73 (inactive)	0.551 (inactive)
CAALSRTARAAGNASASA [FS-1510]	8.19 (active)	7.7 (active)	6.47 (active)
CASTARLARAAGNASASA [FS-1287]	5.91 (active)	8.42 (active)	8.27 (active)
CALTQRTARAAGNASASA [FS-59]	6.17 (active)	5.48 (active)	5.53 (active)
CAALSRVRRAAGNASASA [FS-973]	8.87 (active)	9.48 (active)	6.93 (active)
CASTPCSAHAAGNASASA [HC2563]	1.54	0.374 (inactive)	-0.524 (inactive)
CASTALAELAAGNASASA [HC1331]	-1.46 (inactive)	-0.668 (inactive)	0.259 (inactive)
CAPLGGAARAAGNASASA [HC232]	-0.625 (inactive)	-0.427 (inactive)	-0.526 (inactive)
CAVPASAYQVAGNASASA [HC254]	0.602 (inactive)	-1.58 (inactive)	-0.419 (inactive)
CAEVLTSTWVAGNASASA [HC2185]	0.631 (inactive)	-0.524 (inactive)	0.492 (inactive)
CAALGINAVAAGNASASA [HC865]	0.253 (inactive)	0.918 (inactive)	-1.14 (inactive)
CAHIARALRNAGNASASA [FS-662]	0.331 (inactive)	1.47	0.623 (inactive)
CASHSRVRRAAGNASASA [FS-294]	11.4 (active)	9.7 (active)	7.37 (active)
CAALGRKARAAGNASASA [FS-115]	6.64 (active)	6.76 (active)	5.64 (active)
CASTPCSAHNAGNASASA [HC2581]	-0.0473 (inactive)	1.28	-0.895 (inactive)
CASTARIRRNAGNASASA [FS-198]	11.3 (active)	11.2 (active)	10.4 (active)
